Experimental data as given in PubChem BioAssay (NCATS).
Records with an inconclusive call do not appear. The source made the active and inactive calls. Calls come from the whole dose curve; as a rule, active = well fitted inhibition curve with a large enough effect; inconclusive = small, poorly fitted or top-dose-only effect; inactive = no such curve, though single readings can be large or run the other way. Where a SMILES comes first, the peptide text is derived from it. The star is where a group is joined. Hexanoyl = CCCCCC(=O)*

assay: Confirmatory screen NINDS Rhodamine qHTS for Zika virus inhibitors (AID 1347161); settings: purified enzyme assay, Rhodamine110 substrate fluorescence, 15 min; series mostly up to 114 µM; activity change, negative = inhibition: at the top concentration; note: nearly all actives have a fitted effect of over 60% in size;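 for activity change, negative = inhibition: purified Zika NS2B-NS3 protease with linked NS2B cofactor domain and Rhodamine110 peptide substrate; plate controls were no-inhibitor control for no effect and no-enzyme control for full effect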
In short: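 Percent inhibition, normalized to uninhibited and enzyme-free controls, is fitted to a 4-parameter Hill equation. Fluorescence change comes from a 15-min cleavage of 1.5 microM bis-peptide Rhodamine110 substrate by 25 nM linked NS2B-NS3 at room temperature.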
Potency is the fitted concentration of half-maximal effect.

Structure (SMILES) | Potency | activity change, negative = inhibition
CC(C)CC(c1c(O)c(C=O)c(O)c(C=O)c1O)C1CCC(C)(O)C2CC(C(C)(C)O)CCC12C (stereo unspecified) | 3.41 µM (active) | –
Cc1ccccc1-n1nc(-c2c(-c3ccc(F)cc3)nn3c2NC[C@@H](CO)C3)ccc1=O | – | 1.73% (inactive)
CSCC[C@H](NC(=O)[C@H](CO)NC(=O)[C@H](CCC(=O)O)NC(C)=O)C(=O)N[C@H](C=O)CC(=O)O (Ac-ESMD-aldehyde) | – | 12.5% [at 22.2 µM] (inactive)
CC1(C)CC[C@]2(C(=O)O)CC[C@]3(C)C(=CCC4[C@@]5(C)CC[C@H](O[C@@H]6O[C@H](C(=O)O)[C@@H](O)[C@H](O)[C@H]6O)C(C)(C)C5CC[C@]43C)C2C1 (stereo partly specified) | 6.55 µM (active) | –
Cn1cc(-c2c[nH]c3ncnc(N4CCOCC4)c23)cn1 | – | 15.6% (inactive)
CCCCCC(=O)N1CCC[C@H]1C(=O)N[C@@H](Cc1ccc(O)cc1)C(=O)OC (Hexanoyl-Pro-Tyr-OMe) | – | 13.3% (inactive)
